# Laboratory results reported in PubChem BioAssay AID1259415 (National Center for Advancing Translational Sciences (NCATS), 2018).
# Where “and” joins values, the source holds several entries; their conditions need not be identical. Identical values can stand only once. The campaign covered roughly 410,000 compounds. About 18,000 (4.4%) were called active. Roughly 7% stayed inconclusive and do not appear here. Cut-off read from the data, not from the text of the source: active = activity change below about -60%; inconclusive = no clear call, values can overlap the other calls; inactive = above about -39%. Many of the other results were omitted from the sample, so actives are more common in it than they were.
# Assay: qHTS Assay for inhibitors of the human cytomegalovirus (HCMV)
# Conditions: HFF cells, HCMV-luciferase reporter, 72 h; at 57.5 µM; stronger effect = lower value
# From the text: NCGC Assay Overview: Infection with human cytomegalovirus (HCMV) continues to pose significant threats for pregnant women and immunocompromised hosts. HCMV causes serious morbidity and mortality in transplant recipients, and congenital HCMV is the leading infectious cause of mental retardation and deafness in children. In the 1990s, the annual costs associated with the disease burden of congenital CMV were estimated at around $2 billion. A HCMV vaccine is not available yet and HCMV therapies result in intolerable side effects and emergence of drug resistant viruses. […] Towards this goal we have developed and characterized a luciferase HCMV reporter that was initially used in 96 well plates and then optimized to 1536-well plates for utilization in screening of the MLSMR collection, the NGCG diversity collection and the NCGC Pharmaceutical Collection of approved and investigational drugs.
# NCGC Assay Protocol Summary:
# This is a cell-based assay for HCMV inhibition in HFFs cells. The screening used 2 compound doses and the HCMV-luciferase at MOI of 1 PFU/cell. Cells were treated and infected with HCMV. At 72 h post infection cell lysates were collected and luciferase activity was determined using the Glomax-Multi + Detection System (Promega, Madison, WI). Data were normalized to the controls for basal activity (buffer only) and known HCMV inhibitors Salinmoycin.
# 1536-well assay protocol for the assay:
# (1) Add 3 ul CMV/HFF cell culture. 1000 cells/well in DMEM nirmal media.
# (2) Incubate 16 hr at 37C.
# (3) Add 23 nl control compound, 10uM of Salinomycin.
# (4) Add 23 nl compounds in DMSO solution.
# (5) Add 3 ul CMV suspension. Final 1 puf/ul, Virus stock 2000pfu/ul
# (6) Incubate 72 hrs at 37C.
# (7) Add 4 ul OneGlo Luc Reagent.
# (8) Incubate 5 min at room temperature.
# % is set by controls: 0 for no effect and ±100 for the full control effect.
row,Structure (SMILES),"activity change, negative = inhibition"
1,O=C(Nc1ccc(Cl)cc1)c1csc(C(O)c2cccc(C(F)(F)F)c2)n1 (stereo not given),-20.2% (inactive)
2,NC(=O)C1CCN(C(=O)c2ccc(F)c(S(=O)(=O)N3CCOCC3)c2)CC1,-6.8% (inactive)
3,COc1ccc2c(c1)C(NS(=O)(=O)OCC(Cl)(Cl)Cl)CCC2 (stereo not given),-21% (inactive)
4,CC(C)(C)Nc1nc(-c2ccccn2)nc2ccccc12,-100% (active)
5,COc1cccc(/C=N/Nc2ncc(C(F)(F)F)cc2Cl)c1O,-102% (active)
6,COCCNC(=O)c1cccc(-c2nc3c(NC4CCCCC4)nccc3[nH]2)c1,-4.46% (inactive)
7,Cc1noc(/C=C/c2ccco2)c1S(=O)(=O)N1CCC(C(=O)N2CCc3ccccc32)CC1,47.1% (inactive)
8,Cc1c(NC(=O)CN2C(=O)C(=O)N(Cc3ccccc3)C2=O)c(=O)n(-c2ccccc2)n1C,-22.2% (inactive)
9,Cc1ccc(Cl)cc1NC(=O)NC1COc2ccccc2C1 (stereo not given),-3.29% (inactive)
10,Cn1c(NC(=O)c2ccccc2)nc2ccccc21,-84.9% (active)
11,CCCc1cc(=O)[nH]c(SCC(=O)N2C(C)CCCC2C)n1 (stereo not given),24.9% (inactive)
12,CCOC(=O)N1CCN(C(c2ccnc3ccccc23)c2nnnn2-c2c(C)cccc2C)CC1 (stereo not given),-0.353% (inactive)
13,Cc1ccc(NC(=O)CS(=O)CC(=O)N(c2ccccc2)C(C)C(=O)NC2CCCC2)cc1 (stereo not given),4.37% (inactive)
14,Cc1ccc(C)c(OCc2cc(C(=O)N3CCN(c4cnccn4)CC3)no2)c1,-30.5% (inactive)
15,CCOC(=O)c1ccccc1NC(=O)c1nn(-c2ccc(OC)c(Cl)c2)c(=O)c2c1c1ccccc1n2C,11.6% (inactive)
16,O=C(NCc1ccc2c(c1)CCN2C(=O)c1ccccc1)c1ccccc1,13.7% (inactive)
17,COC(=O)c1cc(NC(=O)c2cnc(SC)nc2-c2ccccc2)cc(C(=O)OC)c1,22.8% (inactive)
18,Cc1ccc(NC(=O)CN(C)C(=O)Cn2nnc(-c3ccccc3)n2)cc1,-24.5% (inactive)
19,CC(C)CCC(C)NC(=O)c1ccc2nccnc2c1 (stereo not given),43% (inactive)
20,CC(C)(C)c1cc[n+](-c2[nH]c(=O)sc2/C=N/N=C(\[O-])c2ccccc2)cc1,-35.8% (inactive)
21,COc1ccc(CCNc2ncnc3onc(-c4ccc(Cl)cc4)c23)c(OC)c1,0.256% (inactive)
22,CCC(=O)N1CCc2cc(Br)cc(S(=O)(=O)NCc3ccc(Cl)cc3)c21,-9.15% (inactive)

row,Structure (SMILES),"activity change, negative = inhibition"
1,CCOC(=O)c1c(S(=O)(=O)NCC(=O)Nc2ccc(Cl)c(C(F)(F)F)c2)c(C)n(C)c1C,-27.1% (inactive)
2,O=C(NCCc1ccccc1)c1ccc2c(c1)N(Cc1ccc(F)cc1)C(=O)c1ccccc1S2(=O)=O,10.3% (inactive)
3,O=C1C(=O)N(CC2COc3ccccc3O2)c2ccccc21 (stereo not given),-62.4% (active)
4,Cc1ccc2nc(-c3ccc(C)c(NC(=O)Cc4ccccc4)c3)oc2c1,38% (inactive)
5,CCCCN(CC)CCCNC(=O)Cn1ncc2c([nH]c3ccc(C)cc32)c1=O,-8.89% (inactive)
6,Cc1ccc(C(=O)Nc2ccc(OCc3cc(=O)n4c5c(sc4n3)CCCC5)cc2)cc1,7.24% (inactive)
7,CCOC(=O)c1c(NC(=O)c2cc(-c3ccc(Cl)cc3)on2)sc2c1CCCC2,3.67% (inactive)
8,CCOC(=O)c1c(NC(=O)/C(C#N)=C/c2ccccc2)sc2c1CCC2,2.23% (inactive)
9,Cc1ccc(Cl)cc1N1CCN(C(=O)c2cn(C)c3ccc(S(=O)(=O)N(C)C4CCCCC4)cc3c2=O)CC1,19.9% (inactive)
10,CCOc1ccc2c(c1)C(c1ccc(C)cc1)=NNC(c1ccc(C)cc1)=N2,9.03% (inactive)
11,CCN(CC)S(=O)(=O)c1ccc2c(c1)nc(CN(C)C(=O)Nc1ccc(Cl)cc1)n2C,9.69% (inactive)
12,CCC(c1nnnn1C1CCCC1)N(Cc1cccs1)Cc1cc2cccc(C)c2[nH]c1=O (stereo not given),-63.3% (active)
13,COc1ccccc1NC(=O)COc1ccc(C(=O)OCC(=O)N(C(C)C)C(C)C)cc1OC,-9.98% (inactive)
14,COc1cc(OC)cc(-c2nc3nc(C)c(CCC(=O)Nc4ccc(C)cc4)c(C)n3n2)c1,22.9% (inactive)
15,CC(OC(=O)c1c(F)cccc1F)C(=O)NCCC1=CCCCC1 (stereo not given),20.1% (inactive)
16,Cc1cccc(OP(=O)(Oc2cccc(C)c2)OC(c2ccccc2)C(F)(F)F)c1 (stereo not given),19.6% (inactive)
17,Cc1ccc(/C=C(\C#N)C(=O)Nc2cc(C)ccc2C)cc1,-15.9% (inactive)
18,CC(=O)N1CCCc2cc(S(=O)(=O)N3CCC(C(=O)NCc4ccc(F)cc4)CC3)ccc21,7.04% (inactive)
19,COC(=O)CC(=O)N1CCN(c2ccc(Cl)c(Cl)c2)CC1,-31.5% (inactive)
20,CC(C)(C)c1ccc(C(=O)N2CCC(c3nc(-c4ccc(S(=O)(=O)N5CCCC5)cc4)no3)CC2)cc1,-35.7% (inactive)
21,COc1cc(NC(=O)c2cncc(-c3ccc(C#N)cc3)c2)cc(C(=O)Nc2cccc(C(F)(F)F)c2)c1,-78.9% (active) and -65.8% (active)
22,Cc1nn(CC(=O)N2CCN(c3cccc(C(F)(F)F)c3)CC2)c(=O)c2cc3sccc3n12,2.88% (inactive)

row,Structure (SMILES),"activity change, negative = inhibition"
1,CCCCCn1c(CCNC(=O)c2ccc(F)cc2)nc2ccccc21,-18.8% (inactive)
2,COc1ccc(C(=O)Nc2onc3c2CCCC3)cc1,1.09% (inactive)
3,Cc1ccc(O)c(NC(=O)c2cc(-c3ccco3)on2)c1,-60.7% (active)
4,CCc1ccccc1N1C(=O)CN(S(=O)(=O)CC)CC1(C)C(=O)NC1CCCCC1 (stereo not given),0% (inactive)
5,CC(=O)N1CCCc2cc(S(=O)(=O)N3CCC(C(=O)NCc4ccc(C)cc4)CC3)ccc21,-4.1% (inactive)
6,Cc1cccc(OCC(=O)N(Cc2ccc(C(C)C)cc2)Cc2ccco2)c1C,-2.95% (inactive)
7,COc1cccc2c1cc1c(=O)n(CC(=O)N3CCN(c4cccc(Cl)c4)CC3)nc(C)n12,50.4% (inactive)
8,COc1ccc(OC)c(CCNC(=O)CCCn2c(=O)c3cccn3c3cccnc32)c1,6.58% (inactive)
9,CCOC(=O)c1c(NC(=O)C2(C)Cc3ccccc3C(=O)O2)sc2c1CCCC2 (stereo not given),-77.4% (active)
10,CCOc1ccccc1NC(=O)Cn1c(=O)n(-c2cccc(C)c2)c(=O)c2c1c1cc(OC)ccc1n2C,19.1% (inactive)
11,O=C(NCc1ccc2c(c1)CCN2C(=O)c1ccccc1)Nc1cc(F)ccc1F,-84.8% (active)
12,Cc1cccc2cc(CN(Cc3nnnn3Cc3ccccc3)C3CCCC3)c(=O)[nH]c12,-5.56% (inactive)
13,CC(=O)c1ccc(S(=O)(=O)N2CCN(c3nc4c(C)c(C)ccc4cc3C#N)CC2)cc1,-87.3% (active)
14,Cc1ccc(C)c(NC(=O)c2ccc3nccnc3c2)c1,-67% (active)
15,CN1CCC[C@@H]1CCO[C@](C)(c1ccccc1)c1ccc(Cl)cc1,-62.4% (active)
16,Fc1ccccc1-c1noc2nc(OCc3ccc(OC(F)F)cc3)ccc12,7.83% (inactive)
17,CCOC(=O)Cc1csc(NC(=O)CN(C)S(=O)(=O)c2ccc3c(c2)CCC(=O)N3)n1,14.5% (inactive)
18,CCc1ccc(NC(=O)c2sc3nc4c(cc3c2N)CN(CC)CC4)cc1,-27.1% (inactive)
19,CC(C)C[C@H]1CN([C@@H](CC(C)C)CN2CCC[C@@H]2CN2C(=O)C(=O)NC[C@@H]2Cc2ccccc2)C(=O)C(=O)N1CCc1ccccc1,-63.2% (active)
20,CCOc1cc(-c2noc(CCCC(=O)NC3CCCCC3)n2)ccc1OC,-89.7% (active)
21,Cc1cccc(CC(=O)N2CC(=O)Nc3ccc(F)cc3C2c2ccccc2)c1 (stereo not given),12% (inactive)
22,Cc1nn2c(=O)cc(COC(=O)c3ccccc3NC(=O)COc3ccccc3C)nc2s1,31.1% (inactive)

row,Structure (SMILES),"activity change, negative = inhibition"
1,Cc1cc(Cl)c(S(=O)(=O)NCCC(=O)O)cc1OCC(N)=O,8.87% (inactive)
2,COc1ccc(C(=O)Nc2cccc(C(=O)OCc3cc(=O)n4c5c(sc4n3)CCCC5)c2)cc1,-36% (inactive)
3,O=C(CSc1nccn1C1CCCC1)Nc1cc(C(F)(F)F)ccc1Cl,-87.5% (active)
4,Cc1ccsc1C(=O)OCC(=O)c1cc(C)n(CC2CCCO2)c1C (stereo not given),-75.9% (active)
5,Cc1cccc(N2CCN(S(=O)(=O)c3ccc4[nH]c5c(c4c3)CCCCC5)CC2)c1C,16.6% (inactive)
6,CO/N=C/CC(=O)c1ccc(OC)cc1,-35.1% (inactive)
7,Cc1ccc(F)cc1S(=O)(=O)N1CCC(c2nc3ccccc3s2)CC1,-23.3% (inactive)
8,O=S(=O)(c1ccc(Cl)s1)N1CCC2(CC1)OCCO2,-18.3% (inactive)
9,C[C@@H]1CN([C@@H](C)CO)C(=O)CCCn2nncc2CO[C@H]1CN(C)C(=O)Nc1ccc(C(F)(F)F)cc1,8.54% (inactive)
10,O=C(O)CSc1nccn1-c1cccc(Cl)c1,-24.9% (inactive)
11,CN(C)C(CNC(=O)c1cccc(S(=O)(=O)Nc2ccc(Br)cc2)c1)c1ccco1 (stereo not given),-19.6% (inactive)
12,CN1CCN(C(CNC(=O)c2ccccc2F)c2ccc3c(c2)OCO3)CC1 (stereo not given),12.6% (inactive)
13,Cc1[nH]n(-c2cccc(Cl)c2)c(=O)c1-c1ccc(Cl)cc1,-66.9% (active)
14,O=C(Nc1ccccc1N1CCCC1)c1ccc(F)c(S(=O)(=O)N2CCOCC2)c1,-11.8% (inactive)
15,O=C1COCc2cc(-c3cccc(F)c3)ccc2N1CCN1CCOCC1,-29.7% (inactive)
16,CC1=Nc2cc(C(=O)N3CCC(C)CC3)ccc2Sc2ccc(Cl)cc21,-34.1% (inactive)
17,O=C(CSc1nc2c(c(=O)[nH]1)CN(Cc1ccc3c(c1)OCO3)CC2)Nc1cc(F)ccc1F,-1.41% (inactive)
18,Cc1cc(C)c(C(=O)CSc2nc(C)cc(=O)[nH]2)c(C)c1,19% (inactive)
19,O=C(CC(n1cncn1)C(Cl)(Cl)Cl)c1ccc([N+](=O)[O-])cc1 (stereo not given),-0.398% (inactive)
